How the values were obtained:
[1] = target: T1, ETS1 (UniProt P14921); assay: ETS1 binding intensity (PBM fluorescence), ETS1 alone (arbitrary fluorescence units); higher = stronger binding; settings: ETS1 concentration 1 nM; RUNX1 concentration 0 nM
T1 sequence: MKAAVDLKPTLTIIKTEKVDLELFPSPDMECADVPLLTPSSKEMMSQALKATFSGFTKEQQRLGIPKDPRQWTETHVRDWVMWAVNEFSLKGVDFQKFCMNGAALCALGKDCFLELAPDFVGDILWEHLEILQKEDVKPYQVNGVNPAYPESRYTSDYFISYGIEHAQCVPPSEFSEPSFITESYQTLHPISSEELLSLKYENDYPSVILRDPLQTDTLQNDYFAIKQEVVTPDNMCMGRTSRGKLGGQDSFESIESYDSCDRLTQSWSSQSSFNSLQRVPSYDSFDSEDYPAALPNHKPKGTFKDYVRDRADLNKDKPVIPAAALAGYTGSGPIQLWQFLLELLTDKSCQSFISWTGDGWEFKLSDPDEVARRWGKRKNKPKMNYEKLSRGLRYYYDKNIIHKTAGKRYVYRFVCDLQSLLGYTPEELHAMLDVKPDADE

[2] = target: RUNX1 (UniProt Q01196); assay: RUNX1 binding intensity (PBM fluorescence), RUNX1 alone (arbitrary fluorescence units); higher = stronger binding; settings: RUNX1 concentration 2 nM; ETS1 concentration 0 nM
RUNX1, sequence (Q01196 whole entry): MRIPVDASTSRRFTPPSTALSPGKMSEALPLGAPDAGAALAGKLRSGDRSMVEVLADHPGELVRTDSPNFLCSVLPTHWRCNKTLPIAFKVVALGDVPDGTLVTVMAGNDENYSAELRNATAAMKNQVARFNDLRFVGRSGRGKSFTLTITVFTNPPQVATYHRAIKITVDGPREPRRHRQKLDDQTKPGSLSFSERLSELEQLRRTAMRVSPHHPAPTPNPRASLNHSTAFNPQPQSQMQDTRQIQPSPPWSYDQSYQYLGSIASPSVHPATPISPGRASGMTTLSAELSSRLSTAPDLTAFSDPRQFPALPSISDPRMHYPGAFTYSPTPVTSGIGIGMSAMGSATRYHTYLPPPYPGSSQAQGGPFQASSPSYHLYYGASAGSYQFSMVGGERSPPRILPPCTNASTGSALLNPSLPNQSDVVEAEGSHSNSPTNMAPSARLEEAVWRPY
Method: (§1)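 Cooperative gcPBM on 36-bp genomic probes with neighbouring ETS1 and RUNX1 sites. Recombinant human RUNX1 (2 nM) was incubated alone or with ETS1 (25 nM) and detected with anti-RUNX1 antibody plus Alexa488 secondary. Values are medians over 4 replicate spots; the RUNX1+ETS1 data were normalised to the RUNX1-only data. The probes sit in constant array flanks that are not printed.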

[3] = target: T1, ETS1; assay: ETS1 binding intensity (PBM fluorescence) in presence of RUNX1, normalised to ETS1-only experiment (arbitrary fluorescence units); higher = stronger binding; settings: ETS1 concentration 1 nM; RUNX1 concentration 25 nM
[4] = target: RUNX1 (UniProt Q01196); assay: RUNX1 binding intensity (PBM fluorescence) in presence of ETS1, normalised to RUNX1-only experiment (arbitrary fluorescence units); higher = stronger binding; settings: RUNX1 concentration 2 nM; ETS1 concentration 25 nM
Method: as §1
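Throughout, for RUNX1 binding intensity (PBM fluorescence) in presence of ETS1, normalised to RUNX1-only experiment: Full-length recombinant human ETS1 or RUNX1 bound to double-stranded 36-bp genomic probes on microarrays, detected by protein-specific primary antibody and Alexa488 secondary, spot fluorescence as median of four replicate spots.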
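Throughout, for RUNX1 binding intensity (PBM fluorescence), RUNX1 alone: Full-length recombinant human RUNX1 bound to double-stranded 36-bp genomic probes on a high-density microarray, scored as Alexa488 fluorescence per spot via anti-RUNX1 antibody, median of four replicate spots.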

Sequence	ETS1 binding intensity [1]	RUNX1 binding intensity [2]	ETS1 binding intensity [3]	RUNX1 binding intensity [4]
CCTTGCTGCAGGATGCTCTAACCACAAGCCCAGGAG	528	2370	2720	5330
GAAACCCCATGGGCAGGATGTGGGTGAGCTGTCTGG	3380	742	5020	1280
GCGGGCAGGATCTTCCTGTGGTTTGCCTTGCCCACT	388	904	653	2190
TGGCATTCTCCTTCCTGTCTCCTAACCACAGCCCAC	741	2110	2050	4690
ACATGGTCTCGCTTCCTGTTTACACCACAGAAAGCT	2820	1040	4140	1850
ACATTCTTCCGGTTGGACCTCCGCGGTCAGCGCTGT	871	1110	1710	3220
GCACAGGCCGGAAGGAAAAGGGTTGTGGGGCTCATT	1290	814	1180	952
AACCCACCGGATGGAAGCTGCCACTCAGCCGCAGGA	1100	836	1700	1030
GACACGTCTTTGGAAGGATGTGGTTGCCGTGGGTTT	724	786	5580	880
ACCCCAAGCCCAGGATGTGGTTTGGCCACTATTGAG	727	859	4450	2030
GAGCATAGCCTAGCAGGATGTGGTTAAATACATTTG	3320	747	32800	1970
TGTTTTTGTTTCCGTTTACAAACCACAACAAAGGTG	736	2390	1620	4730
AACAGTCACATCCGGGGCCGAGAGGAACCGCGAACG	1100	894	2080	1740
ACCACGAGCCCAGGATGCGGTTTATGCGCTGTCGGG	699	2660	2890	4230
AGATGCAGAACAGGAAGTGGTTTAGAAAGCCACTCT	8980	827	13700	2720
TGAAGCCATGGTTTCCTGTCTGCGGCTCAGATCAAG	1020	717	1600	1490
ACCAGAACAGGAAATGTTAGTGGTTGAGTTAACGGT	3760	700	5800	1260
ACACCCCAGGCAGGATGTGGTAGGGGTTGCCCCAGA	2740	741	5030	2080
CTGCCGCTGCCTTCCGCCCCCACACACGCACACCAC	686	1240	741	1640
AGCCCGGCTTCCGGCGCGTGCCGCTGCGGCTGCAGG	791	678	1030	1370

Sequence	ETS1 binding intensity [1]	RUNX1 binding intensity [2]	ETS1 binding intensity [3]	RUNX1 binding intensity [4]
TGGGGACAGGAAATGTTTACTGCCTGTGGCTTGCTG	3340	705	4240	981
GCCGATGAGGAAGTGAGGGCCAACCACACTGCTCAG	544	878	673	749
GACATGCTCCGGAAGCTTGAGGTTTTAACGTTAAGG	2040	734	5030	1390
ACCTTCGCCGGATGCTGTGGCTGAAACCACAGCATT	2480	994	13300	1980
ACAACCCGGAAGTTGGCGCAGCGCGGTTGCCAATGG	4350	671	4910	1300
AAAGCAAACAGGAAGTGCTGTGGTAACAAGGCCCCA	6830	728	14500	1820
GCGGCGAACCGGACGCCCCAACCACCCGCCCCCCAC	1710	987	1470	1060
GTTCTTATCCTGTGGCTCGTTTGTGGTTACTGACAT	425	4330	741	4260
TTTCTGAAACCCTCAGGATGTGGGTTTTCACACTGT	1310	800	6900	1100
TGCAGTCGTGAAAAAGGAAGTGGTTAAAGTGGATAC	2880	836	9240	1520
CCCACTTCCTGTCCCTGCATGCTGTGGGGCAGGCAG	1500	784	1570	2420
GTTGGGGTGCGTGTAGGATGTGGTCTGGGATGATTA	599	1050	2610	867
ACAGATACAGCCTCAGGAAGTGGTTTTGTATCTCTG	3200	682	6160	1070
CGGGGCTTCCGGCGCGCTGCCTTGTGGGCACGGTAG	591	711	611	1390
GCGAGAGGGAGGAAGTGACTCACCAACCACAACAAA	1480	970	5020	1220
GCTCTTCACTTCCTGTGGCTCCCGCAGCGGCCGCCG	1920	1090	1560	2460
CACTTCCCGTGGGAGGATCTTGGGCTGCGGCTAGGG	421	803	802	1850
AAAGTTGTATAGTGAGGATGTGGTCAAGAACTCACC	577	1010	4380	1180
CAGCTCTCTCGCTTCCTGTGGTGTAAACATGAAGCA	1570	964	1400	1500

From the supplement of paper PMC10681739
